# Only some compounds are listed: those with a hit (about 22% of all), similar ones and a draw of the others.
# CYP2C19 activ = activators of human cytochrome P450 2C19; recombinant CYP2C19, luciferin-H EGE luminescence; hits give high values; 0 = fully inhibited enzyme, 1 = untreated enzyme; activation factor at 5 µM; 96,000 tested, under 10 active; AID 1025;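 active = activation factor of at least 2 at 5 µM in the primary screen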
# E-sel TNF inh = blocks E-selectin expression induced by TNF alpha | HUVEC TNFa-induced E-selectin immunofluorescence, high content | inhibition, % at 2 µM | 0.71% of 120,000 active;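 active = inhibition above the batch mean plus 3 SD, and confirmed as a hit on visual image review, cut at about 43% in these data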
# CYP2C9 inhib = inhibitors of human CYP2C9; CYP2C9 Supersomes, luciferin-H conversion, luminescence; P11712; inhibition, % at 5 µM; AID 777; 20% of 96,000 active;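 active = blocking of liver enzyme CYP2C9 beyond about 50% at 5 µM, limit read from the data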
# Target sequence (P11712 whole entry, looked up): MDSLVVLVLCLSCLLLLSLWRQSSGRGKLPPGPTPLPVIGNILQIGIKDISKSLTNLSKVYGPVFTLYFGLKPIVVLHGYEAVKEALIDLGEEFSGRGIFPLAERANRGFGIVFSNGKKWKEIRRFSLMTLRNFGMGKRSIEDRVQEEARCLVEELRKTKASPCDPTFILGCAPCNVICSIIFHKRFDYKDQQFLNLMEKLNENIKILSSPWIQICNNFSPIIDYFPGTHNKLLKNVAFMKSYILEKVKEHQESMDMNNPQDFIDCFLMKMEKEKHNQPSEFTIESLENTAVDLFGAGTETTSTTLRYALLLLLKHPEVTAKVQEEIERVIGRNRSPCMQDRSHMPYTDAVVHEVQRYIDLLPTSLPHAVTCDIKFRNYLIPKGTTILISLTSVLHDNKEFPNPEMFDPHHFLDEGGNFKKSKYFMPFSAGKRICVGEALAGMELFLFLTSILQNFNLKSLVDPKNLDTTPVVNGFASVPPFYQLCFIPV
# CYP2C19 inhib = inhibitors of human CYP2C19; P33261; CYP2C19 Supersomes, luciferin-H EGE luminescence, 30 min; inhibition, % at 5 µM; 21% of 96,000 active; AID 778;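 active = CYP2C19 inhibition above a set limit at 5 µM in the primary screen, cut at about 50% in these data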
# cytoskel mod = cytoskeleton assembly modification; HUVEC TNFa F-actin phalloidin imaging, high content; inhibition, % at 2 µM; 0.18% of 91,000 active; AID 836;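 active = inhibition above the batch mean plus 3 SD and confirmed as a hit by visual image inspection, cut at about 30% in these data, passing the limit was not always enough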
# CYP2C9 activ = CYP2C9 (human) activation; recombinant CYP2C9, luciferin-H conversion, luminescence; hits give high values; factor 1 = untreated enzyme, 0 = blocked; 1.4% of 96,000 active; activation factor at 5 µM; P11712; AID 1024;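 active = activation factor of 2 or more for CYP2C9 at a 5 µM dose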
# Hits are given with their value; n = inactive; x = not tested or not shown.
SMILES,CYP2C19 activ,E-sel TNF inh,CYP2C9 inhib,CYP2C19 inhib,cytoskel mod,CYP2C9 activ
COc1ccccc1N(CC(=O)Nc1ccc(S(=O)(=O)N2CCCCC2)cc1)S(C)(=O)=O,x,n,x,x,n,x
CCC(=O)Nc1cccc(-c2cn3ccsc3n2)c1,n,n,n,n,n,n
O=C(CCC(=O)N1CCc2ccccc21)Nc1ccccc1,n,n,n,92.5,n,n
CN(CC(=O)Nc1ccc2c(c1)OCCO2)S(=O)(=O)c1ccc(Br)s1,n,n,64,68,n,n
O=C(CC1CCCC1)Nc1nc2ccccc2[nH]1,n,x,n,n,n,n
O=C(c1ccccc1)c1cnc(Nc2ccccc2Cl)s1,n,n,n,53.5,x,n
CC12CCC(C(=O)N(CSC(=S)N/N=C\c3ccccc3)C1=O)C2(C)C (stereo not drawn),x,n,x,x,n,x
N#CC1=C(N)NC(SCC(=O)Nc2ccccc2)=C(C#N)C12CCCC2,n,n,94.6,98.8,n,n
CCCOc1ccc(N2C(=O)CC(N3CCC(c4nncn4CC)CC3)C2=O)cc1 (stereo not drawn),n,n,64.1,n,n,n
COc1cccc(C(c2sc3nc(C)nn3c2O)N2CCC3(CC2)OCCO3)c1 (stereo not drawn),x,n,x,x,x,x
CCn1c(SCC(=O)c2[nH]c(C)c(C(C)=O)c2C)nnc1-c1cccs1,n,x,n,64,n,n
COc1ccc(CN2C(=O)c3ccccc3C(/C=N/OCc3ccc(Cl)cc3)C2=O)cc1 (stereo not drawn),n,n,78,n,n,n
COCCn1c(SCc2nc3sc(C(=O)OC)c(C)c3c(=O)[nH]2)nc2ccccc21,n,n,91.4,73.9,n,n
CCOc1ccccc1NC(=O)CSc1nnc(-c2ccco2)n1Cc1ccco1,n,x,57.9,86.5,n,n
NC(=S)N/N=C/c1ccccc1,x,n,x,x,x,x
C=C(C)c1cccc(C(C)(C)NC(=O)Nc2ncccn2)c1,n,n,n,n,74.1,n
COC(=O)C1=C(C)Nc2ncnn2C1c1ccc(C)o1 (stereo not drawn),n,x,n,n,n,n
O=C(Nc1ccncc1)Nc1ccccn1,n,n,68,91,n,n
Cc1ccc(Nc2cc(-n3cccn3)ncn2)c(C)c1,n,n,n,61,n,n
COc1ccc2cc(CCN3C(=O)c4ccccc4C3=O)c(=O)[nH]c2c1,x,n,x,x,x,x
Cc1nc2cc(N3CCCCC3)c(NC(=O)c3ccncc3)cc2c(=O)n1Cc1ccccc1,n,n,80.7,n,n,n
O=C(Nc1cc(C(F)(F)F)ccc1-n1cncn1)c1ccc(-c2ccccc2)cc1,n,n,94.1,57.9,n,n
O=C(N/N=C\c1ccc(Sc2ccccn2)o1)c1cccc(F)c1,n,n,60,59,n,n
CC(C)c1nc(N2CCN(C(=O)c3ccco3)CC2)c2c3c(sc2n1)CCCC3,n,n,58,n,n,n
N#CC1(c2ccc(NC(=O)c3ccccc3)cc2)CCCC1,n,n,n,n,n,n
SMILES,CYP2C19 activ,E-sel TNF inh,CYP2C9 inhib,CYP2C19 inhib,cytoskel mod,CYP2C9 activ
CSc1nccc(-c2nn(-c3ccc(C)cc3)ccc2=O)n1,n,n,n,n,x,n
O=C(NCc1cccnc1)c1ccc(-c2cc(Cl)ccc2Cl)o1,x,n,x,x,x,x
O=C(c1ccccc1)N1CCN(c2ncnc3sc4c(c23)CCC4)CC1,n,n,82.9,92.2,n,n
O=c1cc(C23CC4CC(CC(C4)C2)C3)[nH][nH]1,n,n,56,n,n,n
O=C1CC(c2cccc(Cl)c2)CC(O)=C1C=Nc1cccc(Cl)c1 (stereo not drawn),x,n,x,x,x,x
O=C(Cn1nc(-c2ccccc2)ccc1=O)NCCN1CCN(c2cccc(Cl)c2)CC1,n,n,n,n,n,n
O=C(COC(=O)c1ccccc1Nc1ccccc1)c1ccccc1,n,n,57,n,n,n
CCc1ccccc1N(C(=O)c1cccs1)C1C=CS(=O)(=O)C1 (stereo not drawn),n,n,n,71,x,n
CC(C)c1ccc(C2NC(=S)NC3=C2C(=O)CCC3)cc1 (stereo not drawn),x,n,x,x,x,x
CCc1ccc(C(=O)COc2ccc(NC(C)=O)cc2)cc1,n,n,77,88,n,n
COc1cccc(C2N(c3cccc(Cl)c3)C(=O)C3CCCN32)c1OC (stereo not drawn),n,n,70,78,n,n
CSc1ccccc1NC(=O)c1ccc(Br)o1,n,n,n,57,n,n
COc1ccc(C)cc1C(=O)CCC(=O)Nc1ccccc1N1CCOCC1,n,n,82,81,n,n
Cc1cccc(N2CCN(CC(O)COCc3cccs3)CC2)c1C (stereo not drawn),x,n,x,x,x,x
Cc1cccc(C)c1OCC(=O)N/N=C/c1ccc2c(c1)OCO2,n,n,n,n,n,n
COc1ccc(NC(=O)COC(=O)c2c3c(nc4ccccc24)CCCC3)cc1Cl,n,n,n,n,n,n
Cc1ccc(CNC(=O)c2ccccc2NC(=O)CSc2nnnn2C)cc1,n,n,n,n,n,n
O=S(=O)(Nc1cccc(-c2cn3cccnc3n2)c1)c1ccc(-c2ccccc2)cc1,n,n,100,81,n,n
COC(=O)Cn1c(CCS(=O)(=O)c2ccc(C)cc2)nc2ccccc21,n,n,n,66,n,n
O=C1NC(c2ccc3c(c2)OCO3)Nc2ccccc21 (stereo not drawn),n,x,n,62.4,n,n
CCOC(=O)C1CCCN(C(=O)COc2ccccc2O)C1 (stereo not drawn),n,n,n,n,n,n
CCOc1ccc(S(=O)(=O)N2Cc3ccccc3CC2C(=O)NCCCn2ccnc2)cc1 (stereo not drawn),n,n,97,100,n,n
COc1ccc(CCn2nnnc2C(CC(C)C)N2CCC(C(N)=O)CC2)cc1OC (stereo not drawn),n,n,n,n,n,n
